Some test systems named below: HT29 colon; SNB-75 CNS; SNB-19 CNS; U251 CNS; PC-3 prostate; SK-MEL-5 melanoma; UACC-62 melanoma; LOX IMVI melanoma; SK-MEL-2 melanoma; EKVX NSCLC; SN12C renal; UO-31 renal; TK-10 renal; ACHN renal; CAKI-1 renal; A498 renal; CCRF-CEM leukemia; MOLT-4 leukemia; SK-MEL-28 melanoma.
Experiment in all cases: NCI-60 one-dose screen, 48 h (100 = growth as untreated, 0 = no growth, -100 = all killed)
What all share (conditions): 10 µM unless noted

Values joined by “and” are separate entries in the source; they are usually repeats but may differ in a detail not shown here. Identical values can stand only once. This is part of a sample that, as a whole, favours compounds with a hit. Of some 83,000 tested, about 20% had one in any assay.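 Plates (96-well) were seeded with cells, treated with compound at one concentration, and incubated for 48 hours before percent growth was determined.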 A number with no mark means an inactive call. Active and inactive are the calls of the source. The calls were made as follows: active = growth percent below 10; inactive = the rest.

`C/C=C(/C(=O)NC(N)=O)C(C)C`: the growth in the assay with HT29 colon was 106%; with SNB-75 CNS, 120%; in the assay on SNB-19 CNS, 110%; in the assay on U251 CNS it was 98.8%; with PC-3 prostate, 105%; with SK-MEL-5 melanoma it was 115%. Moreover, the growth is 110% in the assay on UACC-62 melanoma; 100% with LOX IMVI melanoma; 109% with SK-MEL-2 melanoma; 112% in the assay with EKVX NSCLC; 102% with SN12C renal; 100% in the assay on UO-31 renal. Besides, the growth is 117% in the assay with TK-10 renal; 110% in the assay with ACHN renal; 104% in the assay on CAKI-1 renal; 102% in the assay on A498 renal; 111% with CCRF-CEM leukemia; 92.3% with MOLT-4 leukemia.
For `COc1ccc(CCl)c(C)c1OC`, the growth with HT29 colon is 102%; in the assay on SNB-75 CNS, 104%; in the assay on SNB-19 CNS it was 107%; in the assay on U251 CNS, 97.6%; in the assay on PC-3 prostate, 94.2%; in the assay with SK-MEL-5 melanoma it was 90.8%. The growth was 99.5% with UACC-62 melanoma; 94.3% in the assay on LOX IMVI melanoma; 109% with SK-MEL-28 melanoma; 104% in the assay on SK-MEL-2 melanoma; 104% in the assay on EKVX NSCLC; 98.2% in the assay with SN12C renal. Moreover, the growth in the assay on UO-31 renal is 89.7%; with TK-10 renal, 102%; in the assay with CAKI-1 renal it was 101%; in the assay with A498 renal, 89.5%; in the assay on CCRF-CEM leukemia, 97.3%; with MOLT-4 leukemia, 104%.
In the case of `COc1ccc([N+](=O)[O-])cc1OC`, the growth with HT29 colon is 112% and 101%; in the assay on SNB-75 CNS, 98%; in the assay with SNB-19 CNS it was 102% and 107%; in the assay on PC-3 prostate, 94.1% and 102%; in the assay on SK-MEL-5 melanoma it was 104% and 106%; in the assay on UACC-62 melanoma, 104% and 107%. For the same compound, the growth in the assay on LOX IMVI melanoma is 98.2% and 101%; with SK-MEL-28 melanoma, 95.9% and 107%; in the assay on SK-MEL-2 melanoma it was 123% and 103%; in the assay with EKVX NSCLC, 98.6% and 102%; in the assay on SN12C renal, 99.6% and 108%; in the assay on UO-31 renal it was 76.2% and 99.1%. The growth with TK-10 renal was 98.9% and 108%; in the assay on ACHN renal, 99% and 93.5%; in the assay on CAKI-1 renal, 93.8% and 102%; in the assay with A498 renal it was 73.1% and 128%; with CCRF-CEM leukemia, 89.6% and 102%; with MOLT-4 leukemia, 91.2% and 104%.
On to `C/C=C/C(=O)OCCCCCCCCCCCC`, for which the growth is 92.6% with HT29 colon; 101% in the assay with SNB-75 CNS; 85.2% with SNB-19 CNS; 101% with PC-3 prostate; 97.7% in the assay with SK-MEL-5 melanoma; 91.6% in the assay with UACC-62 melanoma. Besides, the growth in the assay on LOX IMVI melanoma was 106%; with SK-MEL-2 melanoma, 94.3%; in the assay on EKVX NSCLC it was 111%; in the assay with SN12C renal, 81.6%; with UO-31 renal it was 109%; with TK-10 renal, 92.8%. Also, the growth in the assay on CAKI-1 renal is 101%; in the assay on A498 renal it was 103%; with CCRF-CEM leukemia, 117%; with MOLT-4 leukemia, 83.1%.
With `COc1ccc(CCNC(=S)NN)cc1OC`, the growth in the assay on HT29 colon is 104%; in the assay on SNB-75 CNS, 106%; in the assay with SNB-19 CNS it was 127%; with U251 CNS, 105%; in the assay on PC-3 prostate it was 101%; in the assay with SK-MEL-5 melanoma, 103%. Moreover, the growth with UACC-62 melanoma is 115%; with LOX IMVI melanoma, 103%; in the assay on SK-MEL-28 melanoma, 114%; in the assay on SK-MEL-2 melanoma, 118%; in the assay with EKVX NSCLC, 103%; in the assay on SN12C renal, 117%. The growth is 90.2% in the assay with UO-31 renal; 120% with TK-10 renal; 108% with CAKI-1 renal; 106% in the assay on A498 renal; 92.5% in the assay on CCRF-CEM leukemia; 108% with MOLT-4 leukemia.
In the case of `S=c1nn[nH]n1C1CCCCC1`, the growth with HT29 colon was 116%; in the assay with SNB-75 CNS, 95.2%; in the assay with SNB-19 CNS it was 111%; in the assay on U251 CNS it was 102%; in the assay with PC-3 prostate, 101%; in the assay with SK-MEL-5 melanoma, 105%. The growth is 113% in the assay with UACC-62 melanoma; 111% in the assay on LOX IMVI melanoma; 117% in the assay on SK-MEL-28 melanoma; 129% in the assay on SK-MEL-2 melanoma; 106% in the assay with EKVX NSCLC; 105% in the assay on SN12C renal. Also, the growth in the assay with UO-31 renal is 100%; in the assay with TK-10 renal, 118%; in the assay with ACHN renal, 109%; in the assay with CAKI-1 renal it was 108%; in the assay on A498 renal, 87.5%; in the assay on CCRF-CEM leukemia, 93.9%. For the same compound, in the assay on MOLT-4 leukemia, the growth was 115%.
Consider `CCCC(=O)Oc1ccc2ccccc2c1`, for which the growth in the assay with HT29 colon is 103%; in the assay with SNB-75 CNS it was 105%; with SNB-19 CNS it was 101%; in the assay with U251 CNS it was 95.5%; in the assay on PC-3 prostate it was 73.1%; in the assay with SK-MEL-5 melanoma, 97.3%. Moreover, the growth in the assay with UACC-62 melanoma is 100%; with LOX IMVI melanoma, 101%; with SK-MEL-28 melanoma, 114%; with SK-MEL-2 melanoma it was 104%; with SN12C renal, 97%; in the assay on UO-31 renal, 76.8%. Further, the growth in the assay on TK-10 renal is 103%; in the assay with CAKI-1 renal it was 103%; with A498 renal, 103%; in the assay with CCRF-CEM leukemia it was 90.2%; with MOLT-4 leukemia it was 92.3%.
Take `S=c1ccc2ccccc2[nH]1`: the growth with HT29 colon is 96% and 100%; in the assay on SNB-75 CNS it was 94.9% and 85.8%; with SNB-19 CNS, 99.3% and 96.6%; in the assay with U251 CNS it was 96.7% and 98.1%; in the assay on PC-3 prostate, 86.3% and 96.4%; in the assay with SK-MEL-5 melanoma, 100% and 104%. The growth was 100% and 97.8% in the assay with UACC-62 melanoma; 102% and 103% with LOX IMVI melanoma; 109% and 103% in the assay with SK-MEL-28 melanoma; 97.9% and 97.2% in the assay with SK-MEL-2 melanoma; 107% and 103% in the assay on EKVX NSCLC; 101% in the assay on SN12C renal. Also, the growth in the assay on UO-31 renal is 88.2% and 80.9%; in the assay on TK-10 renal it was 105% and 108%; in the assay on ACHN renal it was 101% and 109%; in the assay on CAKI-1 renal it was 96.5%; in the assay with A498 renal, 110%; in the assay on CCRF-CEM leukemia, 103% and 101%. For the same compound, the growth with MOLT-4 leukemia is 93.3% and 100%.
On to `OCc1cccc(F)c1`, for which the growth in the assay with HT29 colon is 17.7%; in the assay with SNB-75 CNS, 102%; in the assay on SNB-19 CNS, 92.2%; in the assay on PC-3 prostate it was 91%; in the assay with SK-MEL-5 melanoma it was 92.6%; with UACC-62 melanoma, 84.7%. The growth was 76.8% in the assay on LOX IMVI melanoma; 116% with SK-MEL-28 melanoma; 2.28% (active) in the assay with SK-MEL-2 melanoma; 106% in the assay with EKVX NSCLC; 83.6% in the assay with SN12C renal; 75.1% in the assay with UO-31 renal. For the same compound, the growth in the assay with TK-10 renal was 96.5%; with ACHN renal it was -0.315% (active); in the assay with CAKI-1 renal, 34.2%; in the assay with A498 renal, 111%; in the assay on CCRF-CEM leukemia, 103%; in the assay with MOLT-4 leukemia, 83.5%.
For `COC(=O)C(Cc1cn(C(C)=O)c2ccccc12)P(=O)(OC)OC` (configuration not stated), the growth in the assay with HT29 colon was 108%; in the assay with SNB-75 CNS, 89.5%; in the assay on SNB-19 CNS it was 104%; in the assay on U251 CNS it was 101%; with PC-3 prostate, 88.6%; with SK-MEL-5 melanoma, 96.8%. In addition, the growth in the assay on UACC-62 melanoma was 93.1%; with LOX IMVI melanoma, 92.7%; in the assay on SK-MEL-2 melanoma, 102%; with EKVX NSCLC it was 90.6%; in the assay with SN12C renal, 97.7%; in the assay with UO-31 renal, 74.8%. In addition, the growth in the assay on TK-10 renal was 100%; with ACHN renal, 100%; in the assay with CAKI-1 renal, 102%; with A498 renal it was 115%; in the assay with CCRF-CEM leukemia it was 110%; in the assay with MOLT-4 leukemia, 108%.
For the compound `CCOC(=O)c1ccncc1`, the growth is 104% in the assay with HT29 colon; 108% in the assay with SNB-75 CNS; 111% with SNB-19 CNS; 104% with U251 CNS; 97.5% in the assay with PC-3 prostate; 95.8% in the assay with SK-MEL-5 melanoma. For the same compound, the growth was 101% with UACC-62 melanoma; 99% in the assay with LOX IMVI melanoma; 110% in the assay on SK-MEL-28 melanoma; 106% with SK-MEL-2 melanoma; 104% with EKVX NSCLC; 98.9% in the assay with SN12C renal. For the same compound, the growth is 90.2% with UO-31 renal; 99.4% in the assay on TK-10 renal; 119% with ACHN renal; 104% with CAKI-1 renal; 86.8% in the assay on A498 renal; 108% in the assay with CCRF-CEM leukemia. Moreover, in the assay on MOLT-4 leukemia, the growth is 104%.
`CC(=O)/C(N=Nc1ccc(S(=O)(=O)c2ccc(N=N/C(C(C)=O)=C(/C)O)cc2)cc1)=C(\C)O`: the growth in the assay with HT29 colon is 102%; with SNB-75 CNS it was 97.7%; in the assay with SNB-19 CNS, 114%; with U251 CNS, 101%; in the assay on PC-3 prostate, 92.1%; in the assay with SK-MEL-5 melanoma, 108%. The growth in the assay on UACC-62 melanoma was 114%; with LOX IMVI melanoma, 99.1%; in the assay on SK-MEL-28 melanoma, 113%; in the assay on SK-MEL-2 melanoma it was 117%; in the assay on EKVX NSCLC, 116%; with SN12C renal it was 110%. The growth in the assay on UO-31 renal is 83.5%; in the assay with TK-10 renal it was 108%; in the assay on ACHN renal it was 104%; with CAKI-1 renal it was 100%; in the assay on A498 renal, 100%; in the assay on CCRF-CEM leukemia, 85.9%. The growth in the assay on MOLT-4 leukemia is 100%.

For the origin of these results see PubChem BioAssay (NCI).
